# Test results published in PubChem BioAssay.
# Values without a mark were called inactive. Active and inactive are the calls of the source.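 The calls were made as follows, unless noted: active = inhibition of the reporter signal at or above 50%; inactive = inhibition below 50%.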
# Test: inhibitors of Sendai virus-induced IRF3 signaling, primary screen, TLR/RLR signaling modifier project, cell-based, Sendai virus stimulus, luciferase, 10K MLSCN set (AID 602276;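 active = inhibition at or above 50% at 10 µM; inactive = inhibition below 50%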;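 also: firefly luciferase from ISG56 promoter only with Renilla not read in this screen; 0% = Sendai virus plus DMSO and 100% = medium plus DMSO without virus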)
# Conditions: HEK293 RL24 IRF3 luciferase reporter, at 10 µM, active compounds read high
row,Structure (SMILES),inhibition [%]
1,CCC(=NC(C)c1ccccc1)c1c(O)n(C)c(=O)n(C)c1=O (stereo not given),8.09
2,O=C(c1ccc(S(=O)(=O)N2CCOCC2)cc1)N1CCc2ccccc2C1,25.2
3,CCOC(=O)C1CCN(C(=O)C2CCN(S(=O)(=O)c3cc(Cl)ccc3Cl)CC2)CC1,16
4,CCn1cnc2cc(NCc3cccc(OC)c3O)ccc21,-3.88
5,CC(OC1=CC(=O)CCC1)C(=O)c1ccccc1 (stereo not given),14.1
6,CCC(=O)N1CCc2cc(S(=O)(=O)CCC(=O)Nc3ccc(C)c(F)c3)ccc21,8.99
7,Cc1ccc(Cl)cc1NC(=O)CSc1nnc(C)n1-c1ccccc1,21.8
8,O=C(CN1CCOCC1)Nc1cccc(C(=O)Nc2cccc(C(F)(F)F)c2)c1,7.38
9,COc1cccc(NC(=O)COc2ccccc2C(N)=O)c1,-78.1
10,COc1ccc(C)cc1S(=O)(=O)N1CCN(Cc2ccccc2)CC1,21.4
11,Cc1ccc(OCC(O)Cn2c(=N)n(CCN3CCCCC3)c3ccccc32)cc1 (stereo not given),-33.6
12,CCCCC(NC(C)=O)c1nc2ccccc2n1CCC (stereo not given),22.7
13,O=C(c1cc(-c2ccco2)nn1-c1cccc(Cl)c1)N1CCCCC1,22.9
14,COC(=O)C1=C(C)NC(=O)C1(NC(=O)CN1CCCC1=O)C(F)(F)F (stereo not given),9.49
15,CN1CCN(S(=O)(=O)c2ccc(Sc3nnc(-c4cccs4)n3-c3ccccc3)nc2)CC1,1.81
16,CC(C)N(C=O)C1(C(=O)NC2CCCCC2)CCCCC1,10.2
17,COc1ccc(NC(=O)CSc2nnc(-c3ccncc3)n2CC2CCCO2)c(OC)c1 (stereo not given),7.58
18,CC1(C)CC(=O)c2cnc(NCc3ccco3)nc2C1,-11.5
19,c1ccc2c(c1)C(=Nn1cnnc1)c1ccccc1-2,10.6
20,O=C(CN1C(=O)NC(Cc2ccccc2)C1=O)Nc1ccccc1 (stereo not given),-15.9

row,Structure (SMILES),inhibition [%]
1,O=C1CSC(c2cn(-c3ccccc3)nc2-c2ccccc2)N1Cc1ccco1 (stereo not given),-1.04
2,CN(C)S(=O)(=O)c1ccc2c(c1)C(CC(=O)O)OC2=O (stereo not given),17.3
3,COc1ccc2nc(NC(=O)CSc3nnc(-c4ccoc4C)n3C)sc2c1,-11.5
4,COCCn1nnnc1C(C(C)C)N(Cc1cccnc1)Cc1ccccc1Cl (stereo not given),9.31
5,O=C(NCc1cccs1)C(Cc1ccccc1)NS(=O)(=O)c1cccs1 (stereo not given),14.7
6,COC(=O)C1=C(C)N(c2ccc(C(=O)OC)cc2)C(=O)C1,16.3
7,Cc1ccc(-n2c3c(cc(C(=O)O)c2=O)C(=O)CC(C)(C)C3)cc1,17
8,COc1ccc(OC)c(NC(=O)CCN2CCN(c3ccccc3F)CC2)c1,1.17
9,OCc1nc(CO)n(Cc2ccccc2)n1,7.11
10,O=C(COc1ccc(Cl)cc1)Nc1nc(-c2cccs2)cs1,1.13
11,CCNS(=O)(=O)c1ccc(S(=O)(=O)N(Cc2ccccn2)C2CCCCC2)cc1,12.3
12,CC1N=C2c3ccccc3N=C(SCc3cc(=O)n4cc(Cl)ccc4n3)N2C1=O (stereo not given),13.1
13,CCOC(=O)C1=C(C)N(C)C(C)=C(C(=O)OCC)C1c1cccnc1,-2.74
14,FC(F)Sc1nnc(-c2cccs2)n1-c1ccccc1,17.7
15,Cc1noc(NS(=O)(=O)c2ccc(N3C(=O)c4ccccc4C3=O)cc2)c1C,6.19
16,CC(=O)N1CCc2cc(S(=O)(=O)NCCC3=CCCCC3)ccc21,12.2
17,Cc1onc(-c2ccccc2)c1C(N)=O,16
18,CC(C(=O)Nc1ccccc1-c1ccccc1)N1CCN(C(=O)c2ccco2)CC1 (stereo not given),19.8
19,CNC(=O)CSc1nnc(-c2cc(C)cc(C)c2)o1,4.57
20,CCOc1ccc(Cl)cc1S(=O)(=O)N1CCCC1,17

# Test: inhibitors of poly I:C-induced TLR3 signaling, primary screen, cell-based, poly I:C stimulus, luciferase, 10K MLSCN set (AID 602277)
# Conditions: HEK293-TLR3 RL24 IRF3 luciferase reporter, at 10 µM, active compounds read high
row,Structure (SMILES),inhibition
1,CCC(=NC(C)c1ccccc1)c1c(O)n(C)c(=O)n(C)c1=O (stereo not given),-40%
2,O=C(c1ccc(S(=O)(=O)N2CCOCC2)cc1)N1CCc2ccccc2C1,18.8%
3,CCOC(=O)C1CCN(C(=O)C2CCN(S(=O)(=O)c3cc(Cl)ccc3Cl)CC2)CC1,9.65%
4,CCn1cnc2cc(NCc3cccc(OC)c3O)ccc21,-26.2%
5,CC(OC1=CC(=O)CCC1)C(=O)c1ccccc1 (stereo not given),18.3%
6,CCC(=O)N1CCc2cc(S(=O)(=O)CCC(=O)Nc3ccc(C)c(F)c3)ccc21,14.5%
7,Cc1ccc(Cl)cc1NC(=O)CSc1nnc(C)n1-c1ccccc1,23.3%
8,O=C(CN1CCOCC1)Nc1cccc(C(=O)Nc2cccc(C(F)(F)F)c2)c1,-4.66%
9,COc1cccc(NC(=O)COc2ccccc2C(N)=O)c1,-182%
10,COc1ccc(C)cc1S(=O)(=O)N1CCN(Cc2ccccc2)CC1,19.5%
11,Cc1ccc(OCC(O)Cn2c(=N)n(CCN3CCCCC3)c3ccccc32)cc1 (stereo not given),62.2% (active)
12,CCCCC(NC(C)=O)c1nc2ccccc2n1CCC (stereo not given),16.8%
13,O=C(c1cc(-c2ccco2)nn1-c1cccc(Cl)c1)N1CCCCC1,36.1%
14,COC(=O)C1=C(C)NC(=O)C1(NC(=O)CN1CCCC1=O)C(F)(F)F (stereo not given),21.7%
15,CN1CCN(S(=O)(=O)c2ccc(Sc3nnc(-c4cccs4)n3-c3ccccc3)nc2)CC1,4.54%
16,CC(C)N(C=O)C1(C(=O)NC2CCCCC2)CCCCC1,13.5%
17,COc1ccc(NC(=O)CSc2nnc(-c3ccncc3)n2CC2CCCO2)c(OC)c1 (stereo not given),28%
18,CC1(C)CC(=O)c2cnc(NCc3ccco3)nc2C1,-26.2%
19,c1ccc2c(c1)C(=Nn1cnnc1)c1ccccc1-2,11%
20,O=C(CN1C(=O)NC(Cc2ccccc2)C1=O)Nc1ccccc1 (stereo not given),-20.9%

row,Structure (SMILES),inhibition
1,O=C1CSC(c2cn(-c3ccccc3)nc2-c2ccccc2)N1Cc1ccco1 (stereo not given),11.5%
2,CN(C)S(=O)(=O)c1ccc2c(c1)C(CC(=O)O)OC2=O (stereo not given),26.3%
3,COc1ccc2nc(NC(=O)CSc3nnc(-c4ccoc4C)n3C)sc2c1,-48.5%
4,COCCn1nnnc1C(C(C)C)N(Cc1cccnc1)Cc1ccccc1Cl (stereo not given),31.3%
5,O=C(NCc1cccs1)C(Cc1ccccc1)NS(=O)(=O)c1cccs1 (stereo not given),15.2%
6,COC(=O)C1=C(C)N(c2ccc(C(=O)OC)cc2)C(=O)C1,6.55%
7,Cc1ccc(-n2c3c(cc(C(=O)O)c2=O)C(=O)CC(C)(C)C3)cc1,24.4%
8,COc1ccc(OC)c(NC(=O)CCN2CCN(c3ccccc3F)CC2)c1,0.616%
9,OCc1nc(CO)n(Cc2ccccc2)n1,19.9%
10,O=C(COc1ccc(Cl)cc1)Nc1nc(-c2cccs2)cs1,0.877%
11,CCNS(=O)(=O)c1ccc(S(=O)(=O)N(Cc2ccccn2)C2CCCCC2)cc1,40.2%
12,CC1N=C2c3ccccc3N=C(SCc3cc(=O)n4cc(Cl)ccc4n3)N2C1=O (stereo not given),18.7%
13,CCOC(=O)C1=C(C)N(C)C(C)=C(C(=O)OCC)C1c1cccnc1,6.76%
14,FC(F)Sc1nnc(-c2cccs2)n1-c1ccccc1,31%
15,Cc1noc(NS(=O)(=O)c2ccc(N3C(=O)c4ccccc4C3=O)cc2)c1C,25.2%
16,CC(=O)N1CCc2cc(S(=O)(=O)NCCC3=CCCCC3)ccc21,-2.52%
17,Cc1onc(-c2ccccc2)c1C(N)=O,16.2%
18,CC(C(=O)Nc1ccccc1-c1ccccc1)N1CCN(C(=O)c2ccco2)CC1 (stereo not given),33.6%
19,CNC(=O)CSc1nnc(-c2cc(C)cc(C)c2)o1,-12.1%
20,CCOc1ccc(Cl)cc1S(=O)(=O)N1CCCC1,15.8%
